According to PubChem BioAssay AID1240 (Sanford-Burnham Center for Chemical Genomics, 2008):
Hit rate of the full screen: of about 50,000 compounds, about 800 (1.6%) showed an effect of 50% or more. For the sample, strong results were picked, then their nearest neighbours and some compounds at random.

The compounds below were run against Bcl-2-like protein 10 (Homo sapiens) (UniProt Q9HD36) (assay: TR3 peptide-Bcl-B binding displacers, biochemical primary FP assay, phenotype converters (AID 1240;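 further: 0% = Bcl-B with tracer peptide and DMSO and 100% = tracer peptide lacking Bcl-B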)). Conditions: GST-Bcl-B / FITC-TR3 peptide fluorescence polarization; stronger effect = higher value; compound at 3.75 mg/L.
Sequence of Bcl-2-like protein 10 (Homo sapiens) (Q9HD36 whole entry, looked up): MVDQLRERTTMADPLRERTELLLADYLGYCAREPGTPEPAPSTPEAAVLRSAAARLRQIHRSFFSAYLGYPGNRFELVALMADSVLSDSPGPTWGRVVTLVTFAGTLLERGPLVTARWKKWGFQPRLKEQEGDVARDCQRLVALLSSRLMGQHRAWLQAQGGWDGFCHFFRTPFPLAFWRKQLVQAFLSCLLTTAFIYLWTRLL

SMILES | displacement [%]
Cc1ccsc1/C=C(/C#N)c1nc(-c2ccc(Br)cc2)cs1 | 132
Cc1cccc(C(=O)O/N=C(\N)c2ccc(Br)cc2)c1 | -0.6
COc1ccccc1N=Cc1c(O)n(-c2ccccc2Cl)c(=O)[nH]c1=O | -6.6
O=C(COc1ccc(Cl)cc1Cl)N1CCN(C(=O)COc2ccc(Cl)cc2Cl)CC1 | 2
Cc1cc(C)c2oc(-c3cccc(NC(=O)COc4ccccc4[N+](=O)[O-])c3)nc2c1 | -24.2
O=c1c(-c2nc3ccccc3s2)coc2cc(OCc3ccc([N+](=O)[O-])cc3)ccc12 | 6.2
Cc1cc(/C=C2\C(=O)NC(=O)N(c3ccc4c(c3)OCO4)C2=O)c(C)n1-c1ccccc1 | 16.1
O=C(CN1C(=O)/C(=C/c2cccc(Br)c2)SC1=S)Nc1cccnc1 | 9.6
COc1ccc(C2/C(=C(\O)c3ccc(C)cc3)C(=O)C(=O)N2c2nncs2)cc1 (stereo unspecified) | 13.6
COc1ccc(-n2cnc3cc(NS(=O)(=O)c4ccc(C)cc4)ccc32)cc1 | -1.2
CCOC(=O)C1=C(C)NC2=C(C(=O)CC(C)(C)C2)C1c1ccc(OC(F)F)cc1 (stereo unspecified) | -0.2
CC1=C(C(=O)OC(C)C)C(c2ccc(Cl)c(Cl)c2)N2C(=O)CCSC2=N1 (stereo unspecified) | 15.3
CC(C)CC(NC(=O)c1ccco1)C(=O)O (stereo unspecified) | 9.5
O=[N+]([O-])c1ccc(N2CCOCC2)cc1NC1CC1 | 4
CCN(CC)c1ccc(/C=C2/C(=O)NN(c3cccc(Cl)c3)C2=O)c(O)c1 | 1.9
O=[N+]([O-])c1ccccc1N[C@H]1O[C@H](CO)[C@@H](O)[C@@H]1O | 6
CCC(C)(C)C1CCc2c(sc(NC(=O)c3cnccn3)c2C(=O)OC)C1 (stereo unspecified) | 6.1
CCOC(=O)NC(NC(=O)OCC)c1cccc([N+](=O)[O-])c1 | -5.1
COc1ccc(N2C(=O)NC(=O)/C(=C/c3ccc(-c4ccc([N+](=O)[O-])cc4Cl)o3)C2=O)cc1 | 20.3
Cc1no[n+]([O-])c1COc1ccc(/C=C2\NC(=S)NC2=O)cc1 | -73.2
COc1ccccc1NC(=O)N1CCOCC1 | -6.8
CCOC(=O)C(CCOCCOc1c(C)cc(Cl)cc1C)C(=O)OCC | -9.7

SMILES | displacement [%]
CC1=C(C(=O)Nc2ccc(C)cc2)C(c2ccc([N+](=O)[O-])cc2)NC(=O)N1 (stereo unspecified) | -3.6
COc1ccc(/C=C2/C=C(c3ccccc3)OC2=O)cc1 | -15.2
Cc1cc(NC(=O)c2cc(-c3ccccc3)nc3ccccc23)no1 | 3.8
Cc1cc(/C=C2/NC(=O)NC2=O)c(-c2ccccc2)n1-c1ccccc1 | -5.1
O=C(COc1ccc([N+](=O)[O-])cc1)Nc1ccc2nn(-c3ccc(F)cc3)nc2c1 | 9
O=C(COc1ccccc1Cl)N1CCN(c2ccc([N+](=O)[O-])cc2)CC1 | -3.3
O=c1oc2c3c4c(cc2cc1CCO)CCCN4CCC3 | 75.8
COc1ccc(C(=O)NNC2=Nc3cccc4cccc2c34)cc1 | -17.1
COc1ccc(/C=C2/SC(=S)NC2=O)cc1OCc1ccc(Cl)cc1 | 4.2
N#Cc1c2c(c(N3CCN(c4ccccn4)CC3)n3c1nc1ccccc13)CCC2 | 2.1
Cc1onc(-c2ccccc2Cl)c1C(=O)Nc1sc(C)c(C)c1C#N | 13.6
CCOC(=O)C1=C(C)N=c2s/c(=C\c3ccc(OC)c(OC)c3OC)c(=O)n2C1c1ccc(Cl)cc1 (stereo unspecified) | 152
O=C1/C(=C/c2ccc(-c3cccc([N+](=O)[O-])c3)o2)SC(=S)N1Cc1ccco1 | 9.9
O=C1NC(=O)N(c2ccc(Cl)cc2)C(=O)/C1=C\c1ccc(N2CCCC2)cc1 | 71.4
O=C(CCCN1C(=O)/C(=C\c2ccc(F)cc2)SC1=S)Nc1cc([N+](=O)[O-])ccc1O | 114
COC(=O)c1ccc(C(=O)OC)c(NC(=O)Cc2ccccc2[N+](=O)[O-])c1 | 14.7
CCOc1ccc(-c2c(C#N)c(N)nc3sc(C#N)c(N)c23)cc1 | -1.4
Cc1ccc(N2C(=O)C(Cl)=C(Nc3ccccc3F)C2=O)c(C)c1 | 71.5
COC(=O)c1sccc1NC(=O)c1cc(-c2ccccc2Cl)nc2ccccc12 | 22.7
COc1ccc(-c2cc(C(F)(F)F)n3nc(C(=O)NCCN4CCOCC4)c(Cl)c3n2)cc1 | -10.2
Cc1cccc(C(=O)O/N=C(\N)c2ccncc2)c1 | 8.5
O=C1/C(=C\c2ccc(-c3ccccc3Cl)o2)SC(=S)N1Cc1ccccc1 | 10

SMILES | displacement [%]
COc1ccc(C2=NC(=Cc3cccc4ccccc34)C(=O)O2)cc1 | 108
COc1cc(OC)c(NC(=O)c2ccccc2C)cc1Cl | -12
CCOc1cc(C=C2C(=O)NC(=O)NC2=O)ccc1OCc1cccc2ccccc12 | 58.6
O=C1N=c2ccccc2=C1c1sc(Nc2cccc(Cl)c2Cl)nc1O | 15.8
O=C(N/N=C/c1ccc(Cl)c(Cl)c1)C1CC(=O)N(c2ccccc2)C1 (stereo unspecified) | -9.3
O=C(c1ccc(N2CCN(C(=O)c3ccccc3F)CC2)cc1)c1cccc(F)c1 | -53.4
CSc1ccccc1NC(=O)CSc1nc2ccccc2o1 | 18.9
O=C(Oc1cccc(/C=C2/SC(=S)N(c3ccccc3)C2=O)c1)c1ccco1 | -17.2
COc1ccc(/C=C/C(=O)O)cc1S(=O)(=O)NCc1ccccc1 | 7.2
O=C(c1cccc(F)c1)N1CCN(c2ccccc2)CC1 | -5.4
O=C(NC1CCCCC1)c1ccc([N+](=O)[O-])cc1 | 0.7
COC(=O)c1cc(-c2ccc(C)cc2)nc2ccccc12 | 2.1
O=C(Nc1ccc(OC(F)(F)F)cc1)c1cccc([N+](=O)[O-])c1 | -1.6
Cc1cc(/C=C2\C(=O)NC(=O)N(c3ccccc3)C2=O)c(C)n1-c1cccc([N+](=O)[O-])c1 | 9.1
COC(=O)c1ccc(C2C(C(=O)OC(C)C)=C(C)N=C3SCCC(=O)N32)cc1 (stereo unspecified) | 11.3
O=C(Nc1ccc(-c2nc3ccccc3s2)cc1)c1cc2ccccc2o1 | -6.9
Cc1cc(Nc2ccc3c(c2)OCO3)n2c(nc3ccccc32)c1C#N | 135
CCOC(=O)c1c(C)[nH]c(N=Nc2ccc(C)cc2)c1C | 2.4
COc1ccc(CCN2C(=O)C3C4c5ccccc5C(C)(c5ccccc54)C3C2=O)cc1OC (stereo unspecified) | -1.3
O=C1c2ccccc2C(=O)c2c(NC3CCCCC3)cccc21 | -2.9
N#C/C(=C/c1ccc(C(=O)O)cc1)C(=O)Nc1cccc(Br)c1 | -2.2
C=CCN1C(=O)/C(=C\c2cn(C)c3ccccc23)C(=O)NC1=S | -18.2

SMILES | displacement [%]
Cc1cc(C)c2[nH]c(O)c(N=NC(=O)c3cccc([N+](=O)[O-])c3)c2c1 | -0.6
Cc1ccc(C(=O)c2cccc(NC(=O)CC(C)C)c2)cc1C | 12.1
O=C1OC(c2cccc(Cl)c2)=N/C1=C\c1ccc(OC(=O)c2cccc([N+](=O)[O-])c2)cc1 | 71.9
O=[N+]([O-])c1ccc(N2CCN(S(=O)(=O)c3ccc(Cl)cc3)CC2)c(C(F)(F)F)c1 | 8.3
O=C1NC(=O)N(c2ccc(Cl)cc2)C(=O)/C1=C\c1ccc(-c2ccc([N+](=O)[O-])cc2)o1 | 105
O=C(c1ccc(Cl)cc1)N1CCC(Cc2ccccc2)CC1 | 16.4
CCOc1ccc(Br)cc1/C=C(\C#N)c1nc2ccc(C)cc2[nH]1 | 72.9
CC(=O)NC1=NC(=O)/C(=C\c2ccc(C)o2)S1 | 96
Cn1cc(/C=C/c2nc3ccccc3c(=O)n2Cc2ccccc2)c2ccccc21 | 136
O=C(NC(=S)Nc1ccc(-c2nc3ccccc3o2)cc1)c1ccco1 | 11.6
O=C(Nc1cc(NC(=O)c2ccccc2)cc(C(=O)Nc2nccs2)c1)c1ccccc1 | 4.4
Cc1ccc(NC(=O)c2cccc(C(=O)Nc3ccc(C)c(C)c3)c2)cc1C | -0.1
COc1ccc(C(=O)N2CCN(C3C4CC5CC(C4)CC3C5)CC2)cc1OC (stereo unspecified) | -6.5
Cc1cc(/C=C2/SC(=S)NC2=O)c(C)n1-c1ccc(F)cc1 | -6.4
COc1ccc(/C=C2/SC(=O)N(CC(=O)Nc3ccc(F)c(Cl)c3)C2=O)cc1OC | 12.3
CCOC(=O)C1=C(c2ccccc2)N=c2s/c(=C\c3cccnc3)c(=O)n2C1c1cccc(OC)c1OC (stereo unspecified) | 5.1
COc1ccc(C)cc1NC(=O)c1cccnc1 | 20.4
CCOc1ccc(/C=C2/NC(=S)NC2=O)cc1 | 10.8
CCOc1ccc(/C=C2\C(=O)NC(C)=C2C(=O)OC)cc1 | 10.8
CCOC(=O)c1ccc2c3c(onc13)-c1ccccc1C2=O | 120
N#Cc1c(-c2ccccc2)cc(-c2ccc(Br)cc2)nc1N | 8.8
COc1ccc(CCNC(=O)C2CN(S(=O)(=O)c3ccccc3)CCN2S(=O)(=O)c2ccccc2)cc1OC (stereo unspecified) | -2.8

SMILES | displacement [%]
CC(=O)N(CCC1(Cc2ccccc2)CCOC(C)(C)C1)Cc1ccccc1 (stereo unspecified) | 7.8
CCCCCCC(=O)Nc1nnc(CC(C)C)s1 | -12.9
COc1cc(/C=C2\C(=O)NN(c3ccccc3)C2=O)cc(OC)c1OC | -6.6
CCOc1ccc(C(=O)Nc2ccc3oc(-c4ccccc4Br)nc3c2)cc1 | 14
CCN1C(=O)c2cccc3c(NC(=O)c4ccc(S(=O)(=O)N5CCCCCC5)cc4)ccc1c23 | 88.2
O=C(Nc1ccccc1Cl)c1cncc(Br)c1 | 118
Cn1c(=O)cc2c3c(c(Oc4ccccc4)ccc31)C(=O)c1ccccc1-2 | 108
CCOC(=O)C1=C(O)/C(=C/c2ccc(O)cc2)SC1=Nc1ccc([N+](=O)[O-])cc1 | -9.8
Cc1cc(C)c2oc(-c3ccc(NC(=O)COc4ccccc4[N+](=O)[O-])cc3)nc2c1 | 89.3
C=CCN1C(=O)/C(=C\c2ccc(-c3cc(Cl)ccc3Cl)o2)SC1=S | 65.4
COc1ccc(-c2cc(C(F)(F)F)n3nc(C(=O)NCCCn4ccnc4)c(Cl)c3n2)cc1 | 105
CCOC(=O)C1=C(C)OC(N)=C(C#N)C1c1ccc(OC)cc1 (stereo unspecified) | -10.8
CCOC(=O)C(=C/C=C1/Sc2ccccc2N1C)C(=O)OCC | 131
CCOP(=O)(OCC)C(OC(N)=O)c1ccc([N+](=O)[O-])cc1 (stereo unspecified) | -9.1
COC(=O)C1=CNC=C(C(=O)OC)C1c1cccc(OCc2ccccc2)c1 | 1.2
O=C(CCCN1C(=O)/C(=C\c2cccs2)SC1=S)Nc1ccc(F)c(Cl)c1 | 3.9
COc1ccc(/C=c2\sc3nnc(-c4ccccc4)n3c2=O)c(OC)c1 | 28
CCOc1ccc(-c2cc(C(=O)NN)c3ccccc3n2)cc1 | -18
